{"source": "PubChem BioAssay AID588342", "about": "(National Center for Advancing Translational Sciences (NCATS), 2011)", "note": "“And” between values parts separate entries of the source, which are not always exact repeats. Equal entries are not always repeated. Hit rate of the full screen: of about 360,000 compounds, about 25,000 (6.9%) were called active. Roughly 9% stayed inconclusive and do not appear here. Calls come from the whole dose curve; as a rule, active = well fitted inhibition curve with a large enough effect; inconclusive = small, poorly fitted or top-dose-only effect; inactive = flat fitted curve, though single readings scatter. The entries come from a sample that favours actives as a whole. More than one record can exist for a structure, and the calls need not agree. Potency is the fitted concentration of half-maximal effect.", "data": [{"molecular_target": "Luciferin 4-monooxygenase (Photinus pyralis) (UniProt P08659)", "sequence (P08659 whole entry, looked up)": "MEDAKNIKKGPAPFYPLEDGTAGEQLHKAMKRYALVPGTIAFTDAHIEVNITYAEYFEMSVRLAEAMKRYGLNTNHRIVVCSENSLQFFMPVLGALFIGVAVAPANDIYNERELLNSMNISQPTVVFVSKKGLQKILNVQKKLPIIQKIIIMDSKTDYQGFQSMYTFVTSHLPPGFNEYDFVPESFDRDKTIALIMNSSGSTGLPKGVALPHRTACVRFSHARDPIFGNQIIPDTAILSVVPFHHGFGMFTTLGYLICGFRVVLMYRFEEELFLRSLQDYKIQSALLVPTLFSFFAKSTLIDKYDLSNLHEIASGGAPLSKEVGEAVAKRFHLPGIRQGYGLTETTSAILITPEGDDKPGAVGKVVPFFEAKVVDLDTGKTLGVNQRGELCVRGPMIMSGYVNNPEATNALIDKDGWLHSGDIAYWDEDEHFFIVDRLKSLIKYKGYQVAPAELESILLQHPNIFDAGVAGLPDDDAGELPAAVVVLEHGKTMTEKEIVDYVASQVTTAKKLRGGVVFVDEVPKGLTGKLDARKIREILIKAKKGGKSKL", "assay": "qHTS profiling assay for firefly luciferase inhibitor/activator using purifed enzyme and Km concentrations of substrates (counterscreen for miR-21 project); note: nearly all actives have a fitted effect of over 55% in size;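 for activity change, negative = inhibition: plate controls were vehicle for no effect and reference inhibitor for full effect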", "conditions": "purified FLuc, luminescence inhibition; series mostly up to 57.5 µM; activity change, negative = inhibition: at the top concentration", "summary_of_the_method": "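Biochemical qHTS of compounds, final roughly 60 µM downward over six points, against 10 nM purified firefly luciferase using Km concentrations of substrates (10 uM D-luciferin, 10 uM ATP) in Tris acetate pH 7.5 buffer; luminescence output.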", "values": [{"smiles": "Oc1ccccc1N1CCN(c2ncnc3sc(-c4ccccc4)cc23)CC1", "activity change, negative = inhibition": "-11.7% (inactive)"}, {"smiles": "COc1ccc(/C=N/NC(=O)Nc2ccc3nsnc3c2)c(OC)c1", "activity change, negative = inhibition": "-4.18% (inactive)"}, {"smiles": "Cc1cccc(NC(=O)CSc2nc3c(c(=O)[nH]2)CCC3)c1C", "activity change, negative = inhibition": "1.5% (inactive)"}, {"smiles": "CCc1cc2c(cc3c(=O)n(CC(=O)N4CCN(c5cc(Cl)ccc5C)CC4)nc(CC)n32)s1", "activity change, negative = inhibition": "-10.4% (inactive)"}, {"smiles": "O=C(CCCN=C1NS(=O)(=O)c2ccccc21)OCC(=O)c1ccc(F)c(F)c1", "activity change, negative = inhibition": "0.261% (inactive)"}, {"smiles": "Cc1cc(=O)n2[nH]c(-c3sccc3-n3c(C)ccc3C)cc2n1", "activity change, negative = inhibition": "-15.7% (inactive)"}, {"smiles": "COc1ccccc1CC(NC(C)=O)C(=O)NC1CCN(C(=O)Nc2ccccc2Cl)CC1", "note": "(stereo not given)", "activity change, negative = inhibition": "-1.29% (inactive)"}, {"smiles": "COCCNC(=O)c1ccccc1-c1nc(-c2ccccc2Cl)no1", "Potency": "12 µM (active)"}, {"smiles": "CCN(CC)S(=O)(=O)c1ccc2c(c1)N(CC(=O)NCC(C)c1ccccc1)C(=O)CO2", "note": "(stereo not given)", "activity change, negative = inhibition": "-3.19% (inactive)"}, {"smiles": "CC(=O)Nc1nc2ccccc2n1Cc1ccc(C)cc1", "activity change, negative = inhibition": "2.31% (inactive)"}, {"smiles": "OCC[C@H]1C[C@@H](O)[C@H](O)[C@@]2(OCCc3ccccc32)O1", "activity change, negative = inhibition": "-0.0292% (inactive)"}, {"smiles": "CCN(CC)CCCNC(=O)COc1ccc2oc3c(c2c1)CCCC3", "activity change, negative = inhibition": "-2.85% (inactive)"}, {"smiles": "COc1cc(OC)cc(-c2nc(=S)n3ccsc3n2)c1", "activity change, negative = inhibition": "4.32% (inactive)"}, {"smiles": "Cc1ccc(OCc2nc3ccccc3n2C)cc1", "Potency": "3.01 µM (active)"}, {"smiles": "O=C(Cn1c(=O)n(-c2ccc(F)cc2)c(=O)c2sc3ccccc3c21)NC1CCCC1", "activity change, negative = inhibition": "1.27% (inactive)"}, {"smiles": "CC(=O)Nc1ccc(NC(=O)C2CCCN(S(=O)(=O)c3ccc4c(c3)CCCC(=O)N4)C2)cc1", "note": "(stereo not given)", "activity change, negative = inhibition": "3.09% (inactive)"}, {"smiles": "CC1CN(C(=O)N2CCC(C(=O)NCc3cccs3)CC2)c2ccccc2O1", "note": "(stereo not given)", "Potency": "1.9 µM (active)"}, {"smiles": "Cc1cc2nc(-c3ccc(NC(=O)c4cccnc4)cc3)oc2cc1C", "Potency": "6.75 µM (active)"}, {"smiles": "COc1ccccc1OCCOc1ccc(/C=C2\\C(=N)N3N=C(C)SC3=NC2=O)cc1", "activity change, negative = inhibition": "-12.2% (inactive)"}, {"smiles": "O=C1OC2(CCCCC2)CC2=C1C1O[C@](c3ccsc3)(Cc3ccccc31)O2", "activity change, negative = inhibition": "-0.717% [at 11.5 µM] (inactive)"}, {"smiles": "Nc1nnc(SCC(=O)NCC(=O)Nc2ccc(F)c(F)c2F)s1", "activity change, negative = inhibition": "-0.673% (inactive)"}, {"smiles": "COc1ccc(-c2[nH]ncc2/C=N/NC(=O)c2cc(Br)ccc2O)c(OC)c1", "activity change, negative = inhibition": "-10.2% (inactive)"}, {"smiles": "NC(=O)CC[C@@H]1NC(=O)[C@@H]2CCCN2C(=O)c2cc([N+](=O)[O-])cc(F)c2NCCC[C@@H](C(N)=O)NC1=O", "activity change, negative = inhibition": "-0.328% (inactive)"}, {"smiles": "COc1ccc(OC)c(CCNC(=O)CCCn2c(=O)c3cccn3c3cccnc32)c1", "activity change, negative = inhibition": "-0.342% (inactive)"}, {"smiles": "CSCCC(NC(=O)c1ccco1)C(=O)NCCc1ccc(F)cc1", "note": "(stereo not given)", "activity change, negative = inhibition": "-2.58% (inactive)"}, {"smiles": "COc1ccc(CCNC(=O)CCc2c(C)nc3c(c(C)nn3-c3ccc(C)c(C)c3)c2C)c(OC)c1OC", "activity change, negative = inhibition": "-9.01% (inactive)"}, {"smiles": "COc1ccccc1N1CCN(C2C(=O)c3ccccc3N2C(C)=O)CC1", "note": "(stereo not given)", "activity change, negative = inhibition": "-18% (inactive)"}, {"smiles": "Cn1ccc(NC(=O)Nc2ccc(Cl)cc2)n1", "Potency": "16.9 µM (active)"}, {"smiles": "O=C(Cc1ccccc1)N/N=C/c1ccc(Cl)cc1Cl", "activity change, negative = inhibition": "-11.1% (inactive)"}, {"smiles": "CC(=O)NC12CC3CC(C1)CC(C(=O)N1CCN(S(=O)(=O)c4cccs4)CC1)(C3)C2", "activity change, negative = inhibition": "6.36% (inactive)"}, {"smiles": "COc1ccc([C@H]2CC(=O)C=C(c3ccc(OC(F)(F)F)cc3)C2)cc1OC", "activity change, negative = inhibition": "-0.992% (inactive)"}, {"smiles": "CCn1c(=O)cc(OCC(=O)Nc2cc(Cl)c(OC)cc2OC)c2ccccc21", "activity change, negative = inhibition": "-0.432% (inactive)"}, {"smiles": "CN(Cc1ccco1)S(=O)(=O)c1nnc(NC(=O)c2ccccc2)s1", "Potency": "inactive and 23.9 µM (active)"}, {"smiles": "CCc1cc2c(=O)c(-c3ccon3)c(N)oc2cc1OC", "Potency": "2.39 µM (active)"}, {"smiles": "C#CC(C)(CC)NC(=O)Cn1nnc(-c2ccc(OCc3c(F)cccc3Cl)cc2)n1", "note": "(stereo not given)", "activity change, negative = inhibition": "-16.2% (inactive)"}, {"smiles": "Cc1cccc(NC(=O)c2ccc3nc(C(C)C)oc3c2)c1C", "activity change, negative = inhibition": "4.06% (inactive)"}, {"smiles": "CCc1nnc(SCC(=O)Nc2cc(OC)ccc2OC)nc1CC", "activity change, negative = inhibition": "0.467% (inactive)"}, {"smiles": "Cc1ccc(C)c(NC(=O)C2CCCN(S(=O)(=O)c3cn(C)cn3)C2)c1", "note": "(stereo not given)", "activity change, negative = inhibition": "-0.326% (inactive)"}, {"smiles": "Cc1ccc(NNC(=O)C2CCC2)cc1C", "activity change, negative = inhibition": "-2.48% (inactive)"}, {"smiles": "OCC1(Cc2ccccc2)CCN(Cc2cc3ccccc3o2)CC1", "activity change, negative = inhibition": "3.73% (inactive)"}, {"smiles": "CCOc1ccccc1NC(=O)Cc1cccs1", "activity change, negative = inhibition": "-0.362% (inactive)"}, {"smiles": "COc1ccc2c(c1)C(NS(=O)(=O)OCC(Cl)(Cl)Cl)CCC2", "note": "(stereo not given)", "activity change, negative = inhibition": "-1.13% (inactive)"}, {"smiles": "Cc1ccc(NC(=S)N2CCN(c3ncccn3)CC2)cc1C", "activity change, negative = inhibition": "0.0229% (inactive)"}, {"smiles": "Cc1cnc(NC(=O)Cn2cnc3c2c(=O)n(C)c(=O)n3C)s1", "activity change, negative = inhibition": "-0.119% (inactive)"}, {"smiles": "CC1CCC2(CC1)N=C(c1ccccc1)C(=O)N2CC(=O)Nc1ccc(F)c(Cl)c1", "note": "(stereo not given)", "activity change, negative = inhibition": "-0.323% (inactive)"}, {"smiles": "O=S(=O)(NCCc1nnc2ccc(SCc3ccc(Cl)cc3Cl)nn12)c1ccccc1", "activity change, negative = inhibition": "-3.8% (inactive)"}, {"smiles": "O=C(CCn1c(=O)c2sccc2n(Cc2ccc(F)cc2)c1=O)NCc1ccc2c(c1)OCO2", "activity change, negative = inhibition": "-1.27% (inactive)"}, {"smiles": "COc1ccc(OCCCn2c(C)nc3cc(C)c(C)cc32)cc1", "activity change, negative = inhibition": "-1.58% (inactive)"}, {"smiles": "Oc1ccc(N=Cc2c(O)ccc3ccccc23)cc1", "Potency": "16.9 µM (active)"}, {"smiles": "O=C(Nc1ccccc1)N1CCC(C(=O)N2CCN(Cc3ccccc3)CC2)CC1", "activity change, negative = inhibition": "-1.44% (inactive)"}, {"smiles": "Cc1ccc(S(=O)(=O)N(C)CC(=O)OCC(=O)Nc2ccccc2)cc1", "activity change, negative = inhibition": "-3.85% (inactive)"}, {"smiles": "Cc1nonc1C(=O)N/N=C/c1ccc(O)cc1", "Potency": "6.01 µM (active)"}, {"smiles": "N#Cc1ccc(OCc2nnc(-c3ccc([N+](=O)[O-])cc3)o2)cc1", "activity change, negative = inhibition": "1.84% (inactive)"}, {"smiles": "Cc1cccc(NS(=O)(=O)c2ccc(-c3cnc(C4CC4)o3)cc2)c1", "activity change, negative = inhibition": "1.53% (inactive)"}, {"smiles": "C=CCN(CC=C)C(=O)CN1C(=O)c2ccccc2C1=O", "activity change, negative = inhibition": "-1.87% (inactive)"}, {"smiles": "c1ccc(C2=Nc3cccc4cccc(c34)N2)cc1", "Potency": "15.1 µM (active)"}, {"smiles": "CCOC(=O)c1c(C)[nH]c(C)c1S(=O)(=O)N1CCCC(C(=O)NCc2ccccc2Cl)C1", "note": "(stereo not given)", "activity change, negative = inhibition": "-8.43% (inactive)"}, {"smiles": "COc1ccc(C(=O)OCC(=O)Nc2ccc3[nH]c(=O)[nH]c3c2)c(OC)c1OC", "activity change, negative = inhibition": "0.847% (inactive)"}, {"smiles": "Cc1cc(S(=O)(=O)N2CCOCC2)ccc1OCC(=O)N1CCOCC1", "activity change, negative = inhibition": "-0.856% (inactive)"}, {"smiles": "CCCCN(C(=O)c1nn(C)c(=O)c2ccccc12)c1c(N)n(CCC)c(=O)[nH]c1=O", "activity change, negative = inhibition": "0.567% (inactive)"}, {"smiles": "COC(=O)C1=C(C)N(c2ccc(Br)cc2)C(=O)/C1=C\\c1ccco1", "activity change, negative = inhibition": "-2.45% (inactive)"}, {"smiles": "Cc1ccc2cc3cc(C(=O)N4CCCCCC4)oc3nc2c1", "Potency": "2.69 µM (active)"}, {"smiles": "Cc1ccc(CNC(=O)CCc2c(C)nn(-c3ccc(N4CCCC4)nn3)c2C)cc1", "activity change, negative = inhibition": "-0.845% (inactive)"}, {"smiles": "CC(=O)c1sc(N2C(=O)c3oc4ccccc4c(=O)c3C2c2ccc(C)cc2)nc1C", "note": "(stereo not given)", "activity change, negative = inhibition": "4.04% (inactive)"}, {"smiles": "CCOc1ccc(OCC)c(NC(=O)c2c(C)nn(-c3ccccc3)c2-n2cccc2)c1", "activity change, negative = inhibition": "-3.33% (inactive)"}]}]}
